1 compound from ChEMBL document CHEMBL1961873, “Compounds: GSK PKIS; Assays: Nanosyn kinase panel” (2012) can be followed below.

“And” between values parts separate entries of the source, which are not always exact repeats. Identical values can stand only once.

Experiment [1] deals with T1, Inhibitor of nuclear factor kappa-B kinase subunit epsilon (Homo sapiens) (UniProt Q14164).
T1 sequence (whole entry): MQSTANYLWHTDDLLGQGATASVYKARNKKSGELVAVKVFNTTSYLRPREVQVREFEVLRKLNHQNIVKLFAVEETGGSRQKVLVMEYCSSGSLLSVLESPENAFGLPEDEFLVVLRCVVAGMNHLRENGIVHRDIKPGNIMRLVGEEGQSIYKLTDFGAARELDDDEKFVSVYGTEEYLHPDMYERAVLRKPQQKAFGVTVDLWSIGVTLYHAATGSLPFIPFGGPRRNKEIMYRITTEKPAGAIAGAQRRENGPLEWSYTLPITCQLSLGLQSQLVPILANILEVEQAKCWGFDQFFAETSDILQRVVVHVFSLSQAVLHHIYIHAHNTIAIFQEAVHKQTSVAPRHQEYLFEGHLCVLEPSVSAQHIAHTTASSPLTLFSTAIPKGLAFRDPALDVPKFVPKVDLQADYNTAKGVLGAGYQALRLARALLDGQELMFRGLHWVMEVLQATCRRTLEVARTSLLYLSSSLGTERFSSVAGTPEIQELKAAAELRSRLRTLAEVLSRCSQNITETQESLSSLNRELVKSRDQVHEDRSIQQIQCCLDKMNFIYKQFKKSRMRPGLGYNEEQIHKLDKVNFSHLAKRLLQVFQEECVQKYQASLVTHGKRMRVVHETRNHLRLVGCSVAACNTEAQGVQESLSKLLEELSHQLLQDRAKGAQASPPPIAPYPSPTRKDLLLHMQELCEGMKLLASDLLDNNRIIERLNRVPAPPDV
The conditions noted are these: at 1 µM.

In experiment [2] the target is T2, Serine/threonine-protein kinase Nek1 (Homo sapiens) (UniProt Q96PY6).
T2 sequence (whole entry): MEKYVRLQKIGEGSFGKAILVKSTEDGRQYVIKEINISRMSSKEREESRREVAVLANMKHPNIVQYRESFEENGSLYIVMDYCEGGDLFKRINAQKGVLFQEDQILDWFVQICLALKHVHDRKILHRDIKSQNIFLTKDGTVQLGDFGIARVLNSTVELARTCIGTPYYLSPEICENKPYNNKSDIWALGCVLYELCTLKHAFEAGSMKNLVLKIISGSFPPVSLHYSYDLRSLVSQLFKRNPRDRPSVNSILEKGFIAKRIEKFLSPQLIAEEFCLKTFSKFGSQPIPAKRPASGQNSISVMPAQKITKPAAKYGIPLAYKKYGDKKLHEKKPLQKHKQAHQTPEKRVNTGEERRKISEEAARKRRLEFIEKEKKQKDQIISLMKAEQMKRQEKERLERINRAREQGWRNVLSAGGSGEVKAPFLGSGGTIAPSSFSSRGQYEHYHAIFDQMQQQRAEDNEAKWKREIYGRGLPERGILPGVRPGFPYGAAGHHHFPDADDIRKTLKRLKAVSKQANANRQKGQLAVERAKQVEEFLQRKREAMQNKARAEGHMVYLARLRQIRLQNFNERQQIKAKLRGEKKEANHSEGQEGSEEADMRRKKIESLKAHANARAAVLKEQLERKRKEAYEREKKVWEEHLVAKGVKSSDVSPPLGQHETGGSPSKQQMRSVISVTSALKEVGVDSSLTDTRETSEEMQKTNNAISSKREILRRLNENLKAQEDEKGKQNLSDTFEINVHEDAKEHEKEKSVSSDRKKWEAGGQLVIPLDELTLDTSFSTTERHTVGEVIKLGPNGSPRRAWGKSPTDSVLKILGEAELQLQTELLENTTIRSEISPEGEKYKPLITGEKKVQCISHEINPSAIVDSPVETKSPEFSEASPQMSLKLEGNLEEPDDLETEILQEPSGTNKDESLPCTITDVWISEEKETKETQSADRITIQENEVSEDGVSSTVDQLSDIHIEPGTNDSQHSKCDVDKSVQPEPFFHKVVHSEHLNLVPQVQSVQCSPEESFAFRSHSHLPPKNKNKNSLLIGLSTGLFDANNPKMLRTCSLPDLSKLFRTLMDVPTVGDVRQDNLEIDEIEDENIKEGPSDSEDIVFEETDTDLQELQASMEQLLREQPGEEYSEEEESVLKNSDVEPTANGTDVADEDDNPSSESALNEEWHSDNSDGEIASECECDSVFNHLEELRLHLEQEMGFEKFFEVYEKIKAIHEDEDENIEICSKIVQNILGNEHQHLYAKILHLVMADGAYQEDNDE
The conditions noted are these: at 0.1 µM.

In experiment [3] the target is T2, Serine/threonine-protein kinase Nek1 (Homo sapiens). The conditions noted are these: at 1 µM.
For experiment [4], the target named is T3, Serine/threonine-protein kinase Nek2 (Homo sapiens) (UniProt P51955).
T3 sequence (whole entry): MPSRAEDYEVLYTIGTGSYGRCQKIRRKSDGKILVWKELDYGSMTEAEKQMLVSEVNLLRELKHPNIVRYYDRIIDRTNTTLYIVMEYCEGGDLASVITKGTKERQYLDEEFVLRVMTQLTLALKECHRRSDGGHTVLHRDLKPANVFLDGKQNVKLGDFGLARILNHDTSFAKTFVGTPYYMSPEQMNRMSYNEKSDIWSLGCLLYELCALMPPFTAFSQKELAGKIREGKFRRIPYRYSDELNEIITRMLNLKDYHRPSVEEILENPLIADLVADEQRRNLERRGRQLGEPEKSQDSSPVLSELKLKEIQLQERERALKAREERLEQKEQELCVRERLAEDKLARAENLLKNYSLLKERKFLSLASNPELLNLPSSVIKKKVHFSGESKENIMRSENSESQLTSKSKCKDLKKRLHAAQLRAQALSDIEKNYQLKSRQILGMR
The conditions noted are these: at 0.1 µM.

Experiment [5] deals with T3, Serine/threonine-protein kinase Nek2 (Homo sapiens). The conditions noted are these: at 1 µM.
In experiment [6] the target is Serine/threonine-protein kinase Nek6 (Homo sapiens) (UniProt Q9HC98). The conditions noted are these: at 0.1 µM.
The target is the same in experiment [7]. The conditions noted are these: at 1 µM.
In experiment [8] the target is Serine/threonine-protein kinase Nek7 (Homo sapiens) (UniProt Q8TDX7). The conditions noted are these: at 0.1 µM.
The target is the same in experiment [9]. The conditions noted are these: at 1 µM.
The target of experiment [10] is T4, Serine/threonine-protein kinase Nek9 (Homo sapiens) (UniProt Q8TD19).
T4 sequence (whole entry): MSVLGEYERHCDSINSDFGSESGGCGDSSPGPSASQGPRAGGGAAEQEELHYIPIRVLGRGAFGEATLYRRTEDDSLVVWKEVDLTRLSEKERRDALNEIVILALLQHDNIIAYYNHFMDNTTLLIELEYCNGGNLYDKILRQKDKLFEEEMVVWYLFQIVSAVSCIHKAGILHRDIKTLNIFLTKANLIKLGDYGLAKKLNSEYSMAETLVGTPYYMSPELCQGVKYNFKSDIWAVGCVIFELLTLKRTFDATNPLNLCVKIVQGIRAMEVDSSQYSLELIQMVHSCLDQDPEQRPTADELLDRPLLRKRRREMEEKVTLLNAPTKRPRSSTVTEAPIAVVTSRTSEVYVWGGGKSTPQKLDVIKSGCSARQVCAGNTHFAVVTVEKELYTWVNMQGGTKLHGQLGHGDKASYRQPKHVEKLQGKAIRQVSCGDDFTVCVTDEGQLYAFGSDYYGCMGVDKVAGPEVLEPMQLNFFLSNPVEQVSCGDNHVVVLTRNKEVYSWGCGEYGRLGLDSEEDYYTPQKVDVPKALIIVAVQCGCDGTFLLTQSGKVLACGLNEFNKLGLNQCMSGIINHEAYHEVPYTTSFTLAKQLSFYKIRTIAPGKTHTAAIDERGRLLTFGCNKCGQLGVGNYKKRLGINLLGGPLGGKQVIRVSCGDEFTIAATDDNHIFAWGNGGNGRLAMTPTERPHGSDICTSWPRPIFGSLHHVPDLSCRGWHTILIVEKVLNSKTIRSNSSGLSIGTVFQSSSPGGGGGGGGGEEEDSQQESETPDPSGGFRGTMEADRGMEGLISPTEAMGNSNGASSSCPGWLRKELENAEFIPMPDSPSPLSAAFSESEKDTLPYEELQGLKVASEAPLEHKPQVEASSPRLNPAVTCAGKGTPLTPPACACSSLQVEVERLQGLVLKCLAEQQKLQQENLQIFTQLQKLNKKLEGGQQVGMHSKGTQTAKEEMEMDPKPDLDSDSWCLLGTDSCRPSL
The conditions noted are these: at 0.1 µM.

In experiment [11] the target is T4, Serine/threonine-protein kinase Nek9 (Homo sapiens). The conditions noted are these: at 1 µM.
In experiment [12] the target is Serine/threonine-protein kinase PLK1 (Homo sapiens) (UniProt P53350). The conditions noted are these: at 0.1 µM.
Experiment [13] has the same target. The conditions noted are these: at 1 µM.
Experiment [14] deals with T5, Dual specificity protein kinase TTK (Homo sapiens) (UniProt P33981).
T5 sequence (whole entry): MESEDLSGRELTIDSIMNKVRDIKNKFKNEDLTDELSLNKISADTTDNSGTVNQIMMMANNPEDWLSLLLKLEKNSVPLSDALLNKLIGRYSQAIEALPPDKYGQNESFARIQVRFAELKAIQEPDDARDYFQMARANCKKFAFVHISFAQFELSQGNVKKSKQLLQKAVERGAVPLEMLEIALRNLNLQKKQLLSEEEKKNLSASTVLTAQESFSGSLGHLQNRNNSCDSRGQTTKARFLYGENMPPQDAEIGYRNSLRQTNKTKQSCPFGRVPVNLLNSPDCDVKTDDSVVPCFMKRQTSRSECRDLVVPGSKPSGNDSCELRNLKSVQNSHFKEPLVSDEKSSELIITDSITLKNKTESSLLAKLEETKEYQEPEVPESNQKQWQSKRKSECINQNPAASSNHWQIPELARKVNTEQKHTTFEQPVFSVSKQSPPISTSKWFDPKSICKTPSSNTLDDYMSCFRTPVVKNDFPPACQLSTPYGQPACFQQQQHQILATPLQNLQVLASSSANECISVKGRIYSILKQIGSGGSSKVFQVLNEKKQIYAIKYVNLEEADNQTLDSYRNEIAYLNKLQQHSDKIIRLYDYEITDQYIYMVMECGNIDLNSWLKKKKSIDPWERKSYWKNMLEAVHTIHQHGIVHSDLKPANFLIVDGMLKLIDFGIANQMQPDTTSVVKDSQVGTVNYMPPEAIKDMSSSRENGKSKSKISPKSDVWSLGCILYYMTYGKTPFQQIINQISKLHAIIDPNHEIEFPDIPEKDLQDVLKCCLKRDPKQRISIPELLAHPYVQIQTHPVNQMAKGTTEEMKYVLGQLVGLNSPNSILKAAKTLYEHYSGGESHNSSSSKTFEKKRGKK
The conditions noted are these: at 0.1 µM.

The test system of experiment [15] is T6, Receptor-type tyrosine-protein kinase FLT3 (Homo sapiens), P36888 [D835Y].
T6 sequence (whole entry): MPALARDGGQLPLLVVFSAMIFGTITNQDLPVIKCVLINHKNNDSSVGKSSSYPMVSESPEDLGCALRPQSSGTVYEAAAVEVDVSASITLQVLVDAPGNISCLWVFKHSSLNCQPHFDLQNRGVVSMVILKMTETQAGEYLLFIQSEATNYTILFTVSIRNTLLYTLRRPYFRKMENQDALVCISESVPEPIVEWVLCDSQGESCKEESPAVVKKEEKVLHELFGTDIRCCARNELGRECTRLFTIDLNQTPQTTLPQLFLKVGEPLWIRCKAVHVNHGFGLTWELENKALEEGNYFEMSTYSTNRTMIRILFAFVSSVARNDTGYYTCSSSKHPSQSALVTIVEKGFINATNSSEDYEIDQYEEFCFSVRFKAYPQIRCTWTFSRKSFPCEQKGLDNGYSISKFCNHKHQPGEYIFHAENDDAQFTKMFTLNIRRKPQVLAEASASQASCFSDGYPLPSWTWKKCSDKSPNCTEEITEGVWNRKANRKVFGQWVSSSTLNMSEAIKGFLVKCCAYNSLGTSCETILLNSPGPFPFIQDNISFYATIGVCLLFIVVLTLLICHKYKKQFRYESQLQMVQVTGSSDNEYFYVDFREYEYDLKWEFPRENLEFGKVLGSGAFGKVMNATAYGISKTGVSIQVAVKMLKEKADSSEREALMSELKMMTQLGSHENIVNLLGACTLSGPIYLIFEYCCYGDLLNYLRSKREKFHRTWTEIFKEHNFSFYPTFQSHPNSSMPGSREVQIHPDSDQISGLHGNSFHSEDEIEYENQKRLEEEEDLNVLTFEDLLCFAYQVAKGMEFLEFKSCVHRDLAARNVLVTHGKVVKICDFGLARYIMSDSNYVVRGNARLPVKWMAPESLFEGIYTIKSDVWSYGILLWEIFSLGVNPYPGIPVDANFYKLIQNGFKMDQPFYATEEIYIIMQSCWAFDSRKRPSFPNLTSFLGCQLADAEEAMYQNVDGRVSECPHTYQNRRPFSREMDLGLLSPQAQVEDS
The conditions noted are these: at 1 µM.

In experiment [16] the target is Vascular endothelial growth factor receptor 3 (Homo sapiens) (UniProt P35916). The conditions noted are these: at 0.1 µM.
The target is the same in experiment [17]. The conditions noted are these: at 1 µM.
The target in experiment [18] is Macrophage colony-stimulating factor 1 receptor (Homo sapiens) (UniProt P07333). The conditions noted are these: at 0.1 µM.
Experiment [19] shares this target. The conditions noted are these: at 1 µM.
Experiment [20] addresses Tyrosine-protein kinase Fyn (Homo sapiens) (UniProt P06241). The conditions noted are these: at 0.1 µM.

Sequence of Serine/threonine-protein kinase Nek7 (Homo sapiens) (Q8TDX7 whole entry, looked up): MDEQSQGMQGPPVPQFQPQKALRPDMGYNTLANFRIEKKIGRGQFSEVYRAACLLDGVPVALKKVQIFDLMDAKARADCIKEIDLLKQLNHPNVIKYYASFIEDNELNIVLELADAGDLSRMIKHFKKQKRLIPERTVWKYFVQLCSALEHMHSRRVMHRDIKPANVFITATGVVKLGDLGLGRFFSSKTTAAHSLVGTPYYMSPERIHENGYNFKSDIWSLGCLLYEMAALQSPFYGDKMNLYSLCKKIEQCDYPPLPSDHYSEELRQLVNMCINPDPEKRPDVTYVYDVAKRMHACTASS
Sequence of Vascular endothelial growth factor receptor 3 (Homo sapiens) (P35916 whole entry): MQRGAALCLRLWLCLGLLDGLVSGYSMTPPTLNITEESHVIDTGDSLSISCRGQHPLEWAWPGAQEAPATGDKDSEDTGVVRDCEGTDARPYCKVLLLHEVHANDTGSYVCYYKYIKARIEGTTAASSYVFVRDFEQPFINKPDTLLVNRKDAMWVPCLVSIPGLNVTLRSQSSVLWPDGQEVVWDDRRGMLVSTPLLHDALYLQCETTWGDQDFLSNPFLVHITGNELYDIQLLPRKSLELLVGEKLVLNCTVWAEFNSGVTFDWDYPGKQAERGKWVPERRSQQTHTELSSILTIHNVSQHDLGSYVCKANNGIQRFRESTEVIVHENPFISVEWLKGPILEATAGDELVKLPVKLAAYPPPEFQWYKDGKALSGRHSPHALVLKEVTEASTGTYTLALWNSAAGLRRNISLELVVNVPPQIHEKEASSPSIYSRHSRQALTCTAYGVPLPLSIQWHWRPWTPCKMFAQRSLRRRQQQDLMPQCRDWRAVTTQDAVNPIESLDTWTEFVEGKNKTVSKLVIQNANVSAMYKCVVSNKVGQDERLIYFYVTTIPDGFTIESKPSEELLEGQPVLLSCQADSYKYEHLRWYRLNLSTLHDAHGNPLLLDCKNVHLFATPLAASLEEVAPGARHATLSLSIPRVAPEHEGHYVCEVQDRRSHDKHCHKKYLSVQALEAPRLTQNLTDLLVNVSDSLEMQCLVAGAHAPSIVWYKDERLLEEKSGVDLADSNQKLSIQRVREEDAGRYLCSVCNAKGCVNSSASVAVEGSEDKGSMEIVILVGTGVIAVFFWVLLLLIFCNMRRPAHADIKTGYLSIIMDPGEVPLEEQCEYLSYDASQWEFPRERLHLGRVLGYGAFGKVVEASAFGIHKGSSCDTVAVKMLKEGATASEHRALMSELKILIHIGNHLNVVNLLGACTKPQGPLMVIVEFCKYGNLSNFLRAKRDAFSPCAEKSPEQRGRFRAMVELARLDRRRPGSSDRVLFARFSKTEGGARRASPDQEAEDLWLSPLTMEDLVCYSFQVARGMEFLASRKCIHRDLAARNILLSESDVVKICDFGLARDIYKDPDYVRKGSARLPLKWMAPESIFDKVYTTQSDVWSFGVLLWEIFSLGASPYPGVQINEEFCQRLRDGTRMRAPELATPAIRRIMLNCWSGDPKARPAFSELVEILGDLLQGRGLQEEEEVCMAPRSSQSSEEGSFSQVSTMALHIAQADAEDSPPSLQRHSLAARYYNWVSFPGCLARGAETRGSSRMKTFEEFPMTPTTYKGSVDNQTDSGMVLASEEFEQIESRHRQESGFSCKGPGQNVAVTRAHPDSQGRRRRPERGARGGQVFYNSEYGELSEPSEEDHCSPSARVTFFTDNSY
Sequence of Macrophage colony-stimulating factor 1 receptor (Homo sapiens) (P07333 whole entry): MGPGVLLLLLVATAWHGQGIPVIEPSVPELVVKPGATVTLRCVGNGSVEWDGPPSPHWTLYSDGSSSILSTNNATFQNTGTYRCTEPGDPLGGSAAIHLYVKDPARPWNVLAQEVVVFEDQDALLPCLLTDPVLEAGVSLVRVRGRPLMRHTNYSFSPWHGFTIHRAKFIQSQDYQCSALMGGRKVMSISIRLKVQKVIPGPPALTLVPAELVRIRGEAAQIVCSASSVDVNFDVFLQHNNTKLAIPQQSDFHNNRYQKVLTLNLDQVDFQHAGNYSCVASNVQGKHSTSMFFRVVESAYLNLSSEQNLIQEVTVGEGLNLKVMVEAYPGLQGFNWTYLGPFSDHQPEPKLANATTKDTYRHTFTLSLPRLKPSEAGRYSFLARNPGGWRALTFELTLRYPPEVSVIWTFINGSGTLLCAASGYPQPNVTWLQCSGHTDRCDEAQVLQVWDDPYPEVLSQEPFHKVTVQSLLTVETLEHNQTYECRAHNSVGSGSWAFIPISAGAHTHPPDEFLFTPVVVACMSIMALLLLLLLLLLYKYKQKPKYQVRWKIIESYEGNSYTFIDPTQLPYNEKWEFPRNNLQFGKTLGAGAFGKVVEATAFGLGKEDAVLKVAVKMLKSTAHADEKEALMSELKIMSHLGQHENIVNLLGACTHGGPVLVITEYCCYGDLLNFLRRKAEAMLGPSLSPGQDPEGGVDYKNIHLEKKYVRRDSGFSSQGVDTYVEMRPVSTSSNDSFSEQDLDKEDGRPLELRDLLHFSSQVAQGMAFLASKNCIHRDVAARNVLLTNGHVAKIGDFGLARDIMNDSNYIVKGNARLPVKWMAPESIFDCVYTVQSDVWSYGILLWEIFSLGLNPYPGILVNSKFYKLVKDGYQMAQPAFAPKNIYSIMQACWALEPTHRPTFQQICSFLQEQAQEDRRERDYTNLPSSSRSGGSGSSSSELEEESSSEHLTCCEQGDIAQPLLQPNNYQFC
Sequence of Serine/threonine-protein kinase PLK1 (Homo sapiens) (P53350 whole entry): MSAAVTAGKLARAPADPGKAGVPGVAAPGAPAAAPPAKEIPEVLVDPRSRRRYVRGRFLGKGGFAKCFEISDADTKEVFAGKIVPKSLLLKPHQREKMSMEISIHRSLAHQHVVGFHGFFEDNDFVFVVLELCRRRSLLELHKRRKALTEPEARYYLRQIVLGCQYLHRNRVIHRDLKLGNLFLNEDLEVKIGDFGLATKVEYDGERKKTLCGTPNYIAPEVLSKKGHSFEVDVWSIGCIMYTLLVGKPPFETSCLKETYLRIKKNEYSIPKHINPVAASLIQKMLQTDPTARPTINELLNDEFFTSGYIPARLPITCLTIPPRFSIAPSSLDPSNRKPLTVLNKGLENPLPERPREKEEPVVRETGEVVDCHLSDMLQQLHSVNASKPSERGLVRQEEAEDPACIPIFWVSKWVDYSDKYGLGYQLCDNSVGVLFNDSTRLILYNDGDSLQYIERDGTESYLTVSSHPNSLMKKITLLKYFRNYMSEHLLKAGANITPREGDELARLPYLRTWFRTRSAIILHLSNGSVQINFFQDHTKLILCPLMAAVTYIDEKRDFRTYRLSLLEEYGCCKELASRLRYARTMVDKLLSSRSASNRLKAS
Sequence of Serine/threonine-protein kinase Nek6 (Homo sapiens) (Q9HC98 whole entry): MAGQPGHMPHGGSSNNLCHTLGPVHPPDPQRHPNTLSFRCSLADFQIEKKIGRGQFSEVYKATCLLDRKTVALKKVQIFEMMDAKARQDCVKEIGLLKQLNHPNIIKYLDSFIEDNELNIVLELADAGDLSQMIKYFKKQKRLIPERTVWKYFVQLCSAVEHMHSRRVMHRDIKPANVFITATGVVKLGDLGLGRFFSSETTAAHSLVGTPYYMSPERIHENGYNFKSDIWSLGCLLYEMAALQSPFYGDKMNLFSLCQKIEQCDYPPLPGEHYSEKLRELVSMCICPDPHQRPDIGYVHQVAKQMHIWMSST
Sequence of Tyrosine-protein kinase Fyn (Homo sapiens) (P06241 2-537 limits assumed): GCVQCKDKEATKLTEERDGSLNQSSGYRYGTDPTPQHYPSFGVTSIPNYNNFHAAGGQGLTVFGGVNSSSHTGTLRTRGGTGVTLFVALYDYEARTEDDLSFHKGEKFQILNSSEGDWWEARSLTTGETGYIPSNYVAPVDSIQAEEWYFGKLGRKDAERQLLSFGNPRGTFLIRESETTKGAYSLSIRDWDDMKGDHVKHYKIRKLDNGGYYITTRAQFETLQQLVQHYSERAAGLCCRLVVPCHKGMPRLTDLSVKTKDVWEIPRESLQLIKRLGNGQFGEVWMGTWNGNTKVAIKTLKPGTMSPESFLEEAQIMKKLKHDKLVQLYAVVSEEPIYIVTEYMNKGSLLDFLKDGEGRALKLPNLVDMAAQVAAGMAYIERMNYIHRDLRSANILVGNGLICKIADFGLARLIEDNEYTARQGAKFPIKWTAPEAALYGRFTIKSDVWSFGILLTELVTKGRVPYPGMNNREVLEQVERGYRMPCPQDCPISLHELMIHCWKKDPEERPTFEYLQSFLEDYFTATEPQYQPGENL

As for `Nc1nonc1-c1nc2cnccc2n1C1CC1`, the inhibition – broadly, the relative decrease from the control value, in per cent – was 11.3% and 10.2% in [1]; 1.72% and 1.48% in experiment [2]; 6.39% and 2.72% in experiment [3]; 5.51% and 2.84% in experiment [4]; 4.67% and 4.04% in experiment [5]; 3.25% and -0.01% in experiment [6]. For the same compound, the inhibition in experiment [7] is -0.06% and 2.15%; in [8], 3.77% and 4.5%; in [9] it was 2.89% and 3.28%; in [10], 8.67% and 3.36%; in experiment [11], 1.51% and 3.66%; in [12], 3.84% and 2.82%. For the same compound, the inhibition is 5.97% and 4.56% in experiment [13]; 5.61% and 5.02% in experiment [14]; 7.78% and 5.95% in [15]; 5.27% and -4.56% in [16]; 21.9% and 17.5% in experiment [17]; 3.87% and 1.25% in experiment [18]. Also, the inhibition is 10.1% and 8.4% in experiment [19]; 1.35% and -1.92% in experiment [20].
